The list is not random: actives were taken first. Their share in the collection is about 12%.
Sm TGR block – qHTS Assay for the Inhibitors of Schistosoma Mansoni Peroxiredoxins | Schistosoma mansoni thioredoxin glutathione reductase (TGR), Q962Y6 | purified TGR, DTNB reduction, TNB absorbance 405 nm | Potency, µM (doses to about 114 µM), usual class: inhibitors | 3% of 360,000 active | AID 485364, 2010; active = well fitted inhibition curve with a large enough effect; inconclusive = small, poorly fitted or top-dose-only effect; inactive = no such curve, though single readings can be large or run the other way; also: nearly all actives have a fitted effect of over 60% in size
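First, TGR (20 nM dispensed) and NADPH were mixed with compound. Second, a 15 min room-temperature incubation followed. Third, further NADPH and then DTNB were added to start the reaction. Finally, TNB absorbance was monitored kinetically.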
Shiga toxin inh – A qHTS for Small Molecule Inhibitors of Shiga Toxin | Vero cells, Shiga toxin protein synthesis inhibition reporter | inhibition, % at 38.7 µM | 9.2% of 290,000 active | AID 2315, 2010; in the data active = inhibition mostly above about 28%, no sharp cut-off; inactive = mostly below about 43%
FMDV antiviral – High Throughput Screening for Foot and Mouth Disease Virus Antivirals; FMDV antiviral cell-based qHTS; 1.2% of 410,000 active; AID 1159524, 2015; Potency, µM (highest dose often 57.9 µM), hits mostly inhibitors; calls by dose curve; tested in HEK293T cells; also: read-out not given here; nearly all actives have a fitted effect of over 45% in size
CHX counter – Cycloheximide Counterscreen for Small Molecule Inhibitors of Shiga Toxin; cell reporter, cycloheximide protein synthesis inhibition counterscreen; max response, %; 12% of 300,000 active; in the data active = max response mostly above about 13%, no sharp cut-off; inactive = mostly below about 14%; also: read at 38.3 µM for the half of the compounds with a filed dose
Of the large screens only hits and unclear results are named; the others gave an inactive call.

Cn1cnc(S(=O)(=O)N2CCC(C(=O)Nc3ccc(Cl)c(C(F)(F)F)c3)CC2)c1	FMDV antiviral inconclusive (no result: Shiga toxin inh, CHX counter)
COc1ccc(-n2c(=O)c3ccccc3c3ccccc3c2=O)c(OC)c1	FMDV antiviral inconclusive
Fc1cccc(/C=N/Nc2cc(N3CCOCC3)ncn2)c1	Shiga toxin inh 25.2, CHX counter 22.7
CC(=O)c1ccc(N2CCN(S(=O)(=O)c3ccc4c(c3)CC(C)N4C(=O)C3CC3)CC2)cc1 (configuration not stated)	FMDV antiviral inconclusive
COc1cccc(Cn2c(CNC(=O)CCc3ccccc3)nc3cccnc32)c1	none (no result: Shiga toxin inh, CHX counter)
O=C(NCCc1ccc(Cl)cc1)c1ccc2ccccc2n1	Shiga toxin inh 70, CHX counter 22
CCC1CCCCN1Cc1cn2c(-c3ccc(Br)cc3)nnc2s1 (configuration not stated)	none (no result: Shiga toxin inh, CHX counter)
Cc1ccc(NC(=O)c2cc(=O)c3ccccc3o2)cc1S(=O)(=O)N1CCCCC1	FMDV antiviral 25µM
CCCn1c(/C=C/c2ccco2)nc2ccccc21	Sm TGR block 20µM
CCCC/C=C/[C@H](c1ccccc1)[C@H](CO)Cc1ccc2ccccc2c1	none (no result: Sm TGR block, FMDV antiviral)
O=C(CSc1cn(Cc2ccccc2)c2ccccc12)N1CCOCC1	Shiga toxin inh 96, CHX counter 21
O=C(/C=C/c1ccc(NC(=O)c2ccccc2-c2ccccc2C(=O)O)cc1)c1ccccc1	Shiga toxin inh 37, FMDV antiviral inconclusive, CHX counter 10
CCOc1cc(N2CCOCC2)c(OCC)cc1NC(=O)C1CC(=O)N(c2ccccc2OCC)C1 (configuration not stated)	none (no result: Shiga toxin inh, CHX counter)
CNC(=O)c1ccc(NC(=O)/C=C/c2cccc(F)c2)cc1	CHX counter 27.3
CC(C)CCNC(=O)c1ccc2c(c1)N(Cc1ccccc1F)C(=O)c1ccccc1S2=O (configuration not stated)	none (no result: Shiga toxin inh, CHX counter)
Cn1c(N)c(C(=O)Nc2ccccc2)c(=O)[nH]c1=O	none (no result: Sm TGR block, Shiga toxin inh, CHX counter)
N=c1oc2ccccc2cc1-c1nc2ccccc2c(=O)[nH]1	Shiga toxin inh 59.8
COc1cccc(N/C=C/C(=O)c2ccc(OC)c(OC)c2)c1	Shiga toxin inh 46, CHX counter 27
CC(C)Cc1nc2cc(NS(=O)(=O)N(C)C)cc(C(=O)N3CC4(C)CC3CC(C)(C)C4)c2n1C (configuration not stated)	none (no result: Sm TGR block, Shiga toxin inh, CHX counter)
COc1ccc(-c2cc(C(=O)Nc3ccc(C#N)cc3)no2)cc1	none (no result: Shiga toxin inh, CHX counter)
CCOC(=O)C1(Cc2cccc(Cl)c2)CCCN(C(=O)c2ccc(COC)s2)C1 (configuration not stated)	CHX counter 20
O=C1C=C(Nc2ccc(Cl)cc2)C(=O)N1c1ccc(Cl)cc1	none
Fc1ccc(C2=CC(c3ccco3)n3ncnc3N2)cc1 (configuration not stated)	Sm TGR block inconclusive
O/C(=C\c1nc2ccccc2[nH]1)c1cccs1	Sm TGR block inconclusive, Shiga toxin inh 86.6, CHX counter 28.0
NS(=O)(=O)c1cccc(NC(=O)CCCC2CCCCC2)c1	Shiga toxin inh 60
O=C(NC(=S)Nc1cccnc1)c1ccccc1	Sm TGR block 22µM, Shiga toxin inh 71, CHX counter 28
O=C(NCc1ccco1)c1cc(-c2cccs2)nc2ccccc12	CHX counter 13
CC1(C)C(C(=O)O)N2C(=O)CC2S1(=O)=O (configuration not stated)	none (no result: Sm TGR block, FMDV antiviral)
CN(C)CCSc1nnc2sc3ccccc3n12	none
NC1=NC(=O)/C(=C/c2cn(CCC(=O)O)nc2-c2ccc(Cl)cc2)S1	none
CCC(C(=O)Nc1cc(C)ccc1OC)n1nnc(C(=O)OC)c1C(=O)OC (configuration not stated)	none (no result: Shiga toxin inh, CHX counter)
O=C1/C(=C/c2ccc([N+](=O)[O-])cc2)C=C(c2ccccc2)N1c1ccccc1	none (no result: FMDV antiviral)
CCOC(=O)c1c(CSc2ccccc2)n(C)c2ccc(O)c(CN3CCN(C)CC3)c12	Sm TGR block 17.8µM, FMDV antiviral inconclusive
Cc1ccc(S(=O)(=O)/C(C#N)=C/c2ccccc2OCc2ccccc2)cc1	none
COc1cccc(C2(CC(=O)N3CCCOc4c(cccc4OC)C3)CC(=O)N(C)C2=O)c1 (configuration not stated)	none (no result: Sm TGR block, Shiga toxin inh, CHX counter)
O=C(CCN1CCOCC1)c1ccccc1	none (no result: FMDV antiviral)
N#CCC(=O)Nc1nc(-c2ccc3c(c2)OCCO3)cs1	Shiga toxin inh 56, CHX counter 32
CCOc1ccccc1NC(=O)CSc1ccc(-c2ccco2)nn1	Sm TGR block 18µM
O=C(CC(C(=O)O)c1cccc(Cl)c1)c1ccccc1 (configuration not stated)	none
Cc1oc(C(C)(C)C)cc1C(=O)Nc1ccc2c(c1)OCCO2	Shiga toxin inh 101.7, CHX counter 52.7
Cc1cc(C(=O)Nc2ccc(Cl)cc2)c(C)n1Cc1cccs1	Sm TGR block inconclusive, Shiga toxin inh 94.9, CHX counter 67.2
CCN(CC)c1ccc(NC(=O)Cn2cc3c(n2)CCCC3)c(C)c1	none (no result: Shiga toxin inh, CHX counter)
CCn1c(C)nc([N+](=O)[O-])c1Sc1ccc(F)cc1	Sm TGR block 40µM, FMDV antiviral inconclusive
COc1ccccc1OCC(=O)N(Cc1ccc(N(C)C)cc1)CC1CCCO1 (configuration not stated)	none (no result: Shiga toxin inh, CHX counter)
C=C1CCC(C2CC(=O)OC2=O)C(=O)CCC2C1CC2(C)C (configuration not stated)	none (no result: Sm TGR block, Shiga toxin inh, CHX counter)
O=Cc1ccc(OC(=O)/C=C/c2ccccc2)cc1	Shiga toxin inh 25, CHX counter 34
Cc1nn(CC(=O)Nc2ccccn2)c(=O)c2ccccc12	none
CCOC(=O)Cc1csc(NC(=O)c2ccc3c(c2)OCO3)n1	Shiga toxin inh 40, CHX counter 15
Cc1ccc(C2=NO[C@@](CC(=O)O)(C(=O)Nc3ccc4c(c3)OCCO4)C2)cc1	Sm TGR block 14.1µM, Shiga toxin inh 117.4, CHX counter 128.9
CN1CCN(c2ncc3nc(-c4ccc(F)cc4)c(=O)n(Cc4cccs4)c3n2)CC1	none (no result: Sm TGR block, Shiga toxin inh, CHX counter)
Cc1ccc(CNC(=O)c2cnc3ccccc3n2)cc1	none
COc1cc2c(C#CCCCO)c(-c3ccc(C#N)cc3)oc(=O)c2cc1OC	Sm TGR block 32µM (no result: Shiga toxin inh, CHX counter)
N#CC1=C(SCc2ccccc2)NC(=O)CC1c1ccco1 (configuration not stated)	Sm TGR block 35.5µM
CC(=O)c1cccc(NC(=O)Cc2ccc(NC(=O)N3CCCCc4ccccc43)cc2)c1	none (no result: Shiga toxin inh, CHX counter)
Cc1cccc(CCNC(=O)Cn2ncc3c(=O)oc4ccccc4c32)c1	none (no result: Shiga toxin inh, CHX counter)
CN(C)C(CNC(=O)c1cccs1)c1cccnc1 (configuration not stated)	none
O=[N+]([O-])c1ccc(OCCCOc2cccc3cccnc23)cc1	none (no result: Shiga toxin inh)
O=C(C1CCN(S(=O)(=O)c2cccs2)CC1)N1CCCC(C(F)(F)F)C1 (configuration not stated)	CHX counter 17
COc1cccc(NC(=O)Nc2cccs2)c1	Sm TGR block inconclusive, CHX counter 24
COc1ccccc1N1CCN(Cc2ccc(Br)cc2)CC1	Sm TGR block 35.5µM (no result: Shiga toxin inh)
C=CCNC(=S)Nc1ccc(N(C)C)cc1	Sm TGR block inconclusive, CHX counter 29
CCOc1ccccc1NC(=O)CSc1ccc2nnc(CCNS(=O)(=O)c3ccccc3)n2n1	none (no result: Shiga toxin inh, CHX counter)
CC(C)c1ccc(N2C(=O)NC(=O)/C(=C\c3cnc(-c4ccccc4)nc3)C2=O)cc1	Sm TGR block 11µM
O=C(Oc1ccc(/C=N/O)cc1)c1ccccc1	CHX counter 23
CCOC(=O)c1c(NC(=O)COC(=O)c2cnccn2)sc(C(=O)NC)c1C	none (no result: Shiga toxin inh, CHX counter)
